This is part of a sample that, as a whole, favours compounds with a hit. Of some 83,000 tested, about 20% had one in any assay.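 How to read the values: 0–100, growth inhibition (40 = 60% inhibited); 0, no net growth; -100 to 0, cell death (-40 = 40% of starting cells died; -100 = all dead).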 Unmarked numbers belong to inactive results. The source made the active and inactive calls. The calls were made as follows: active = growth percent below 10; inactive = the rest.
Experiments:
Assay in all cases: NCI-60 one-dose screen, 48 h (100 = growth as untreated, 0 = no growth, -100 = all killed)
Settings in all cases: 10 µM
[1] = system: NCI-H23 lung
[2] = system: NCI-H226 lung
[3] = system: NCI-H322M lung
[4] = system: NCI-H460 lung
[5] = system: NCI-H522 lung
[6] = system: A549/ATCC NSCLC
[7] = system: 786-0 renal
[8] = system: COLO 205 colon
[9] = system: HOP-92 NSCLC

| SMILES | growth [1] | growth [2] | growth [3] | growth [4] | growth [5] | growth [6] | growth [7] | growth [8] | growth [9] |
| --- | --- | --- | --- | --- | --- | --- | --- | --- | --- |
| c1ccc(CCCCc2ccc3ccccc3n2)cc1 | 102% | 94.8% | 99.7% | 105% | 75.3% | 98.5% | 102% | – | – |
| CCCC1(CN2c3ccccc3Sc3ccc(Cl)cc32)CCN(CC)C1 (stereo not drawn) | 5.21% (active) | 32.4% | 25.5% | -100% (active) | -75.2% (active) | 18.6% | -95.7% (active) | -80.8% (active) | – |
| CCCCC/C=C/C/C=C/CCCCCCCC1=NC(C)(C)CN1C(C)C | 20.7% | 86.5% | 108% | -32.3% (active) | – | – | 62.4% | -87.2% (active) | – |
| CCN1C(=O)CC(SC2CC(=O)N(CC)C2=O)C1=O (stereo not drawn) | 95.9% | 104% | 110% | 109% | 96.1% | 104% | 101% | 81.4% | – |
| CC(=O)OC1C=CC(OC(C)=O)O1 (stereo not drawn) | 89.4% | 80% | 101% | 96.5% | 79.2% | 103% | 94.6% | 97.1% | – |
| COC(=O)c1cc2oc(/C=C3/SC(=S)N(N)C3=O)cc2n1Cc1ccccc1 | 58.4% | 57% | 39.4% | 40.5% | – | 53.4% | – | 75% | -69% (active) |
| Cc1cc(C)nc(NS(=O)(=O)c2ccc(Nc3nc4nc(NCc5ccccc5)nc(-c5ccc(O)cc5)c4c(=O)[nH]3)cc2)n1 | 31.6% | 31.9% | 10.2% | 16.4% | – | 43.9% | – | 35.3% | -11.1% (active) |
| COc1cc(C2CC(c3cc(Cl)c(C)cc3O)=NN2c2ccc(S(N)(=O)=O)cc2)cc(OC)c1OC (stereo not drawn) | 3.07% (active) | 23.5% | 41.3% | -67.7% (active) | 8.94% (active) | 24.2% | – | -100% (active) | – |
| OC(CNc1ccnc2cc(Cl)ccc12)CNC1CCCCC1 (stereo not drawn) | 86.7% | 105% | 74.7% | 109% | 49.6% | 88.4% | 87.9% | -25.4% (active) | – |
| O=C(CI)OCC(COC(=O)CI)OC(=O)CI | 65.9% | 97.1% | 112% | 98.9% | – | 104% | 45.9% | 33.2% | – |
| CC(=O)/C(=C/c1ccc(Br)cc1)C(=O)c1ccccc1 | 99.5% | 87.8% | 115% | 103% | 85.2% | 94% | 84.5% | 111% | – |
| CC(C)(C)c1ccc(S(=O)(=O)N[C@H]2CC[C@H]3[C@@H]4CCc5cc(O)ccc5[C@H]4CC[C@]23C)cc1 | 50.3% | 55.7% | 78.7% | 33.7% | 31.8% | 28.5% | 49.6% | 8.52% (active) | – |
| O=C1/C(=C/c2cccc(F)c2)Cc2ccccc21 | 101% | 105% | 94.4% | 107% | – | 87.7% | 98.1% | 124% | 73.5% |
| COc1ccc2nc3cc(Cl)ccc3c(NCCCNCCO)c2c1 | -21.7% (active) | -9.48% (active) | -22.6% (active) | -8.13% (active) | -86.5% (active) | -26.2% (active) | 6.46% (active) | – | – |
| COc1cc(-c2ccc[nH]2)[nH]c1/C=C1\N=C(C)C(C(=O)NC(C)C)=C1C | 40.5% | 42.7% | 39.2% | 9.93% (active) | 13.4% | 14.7% | 8.09% (active) | 26.9% | – |
| CC(C)(C)c1ccc(S(=O)(=O)N[C@H]2CC[C@H]3[C@@H]4CCc5cc(OS(=O)(=O)O)ccc5[C@H]4CC[C@]23C)cc1 | 56.8% | 52.4% | 61% | 26.2% | – | 31.6% | 50% | 13.8% | – |

| SMILES | growth [1] | growth [2] | growth [3] | growth [4] | growth [5] | growth [6] | growth [7] | growth [8] | growth [9] |
| --- | --- | --- | --- | --- | --- | --- | --- | --- | --- |
| C[C@]12CC[C@@H]3c4ccc(OS(=O)(=O)O)cc4CC[C@H]3[C@@H]1CC[C@@H]2NS(=O)(=O)c1ccc(-c2ccccc2)cc1 | 61.5% | 68.4% | 86.9% | 43.3% | 44.4% | 36.3% | 69.6% | 47.4% | – |
| C=C1CCC2(C#N)[C@H]3[C@H](CC[C@@H]2C)[C@@H](C)C[C@@H](CC(C)(C)NC(=O)CN2CCC2=O)[C@H]13 (stereo partly drawn) | 60.3% | 60.6% | 96.1% | 52.1% | 46.6% | 67.3% | – | 54% | – |
| CC(=O)Nc1cc2c(cc1Cl)Cc1cc(Cl)ccc1-2 | 77.1% | 83% | 96% | 95.9% | 79.6% | – | 112% | 105% | – |
| Cc1ccc(-n2nnnc2N)c(C)c1 | 98.1% | 115% | 121% | 103% | 112% | 104% | 105% | 117% | – |
| COc1cc2nc(SCC(=O)Nc3cc(OC)c(OC)c(OC)c3)n(Cc3ccccc3)c(=O)c2cc1OC | 69.6% | 45.9% | 65.2% | 68.7% | – | 28.1% | -6.9% (active) | 96.2% | – |
| N=C1S/C(=C/c2ccc(-c3ccc4c(c3)C(=O)NC4=O)o2)C(=O)N1c1ccc(Br)cc1 | 55.8% | 66.5% | 43% | 34.6% | 35.5% | 34.5% | 45.9% | 55.1% | – |
| CSc1ccc(-c2cc(-c3ccc(NC(=O)CCCN4CCCC4)cc3)nc(-c3ccc(NC(=O)CCCN4CCCC4)cc3)c2)cc1 | 92.8% | 81.9% | 94.8% | 32.1% | 62.5% | 46.2% | 80.7% | 82.6% | – |
| CCN(CC)CCCC(Nc1c2ccc(Cl)cc2nc2ccc(OC)cc12)c1ccc(F)cc1 (stereo not drawn) | 86.9% | 94.1% | 14.7% | -17.8% (active) | -24.3% (active) | 18.4% | -70.8% (active) | – | – |
| O=c1oc2c(cc1-c1ccc(F)cc1)C(O)Oc1ccccc1-2 (stereo not drawn) | 99.2% | 105% | 83.1% | 80.8% | – | 88.9% | – | 101% | – |
| O=C(CCl)Oc1ccc(OC(=O)CCl)cc1 | 78.3% | 96.5% | 101% | 95% | -14.1% (active) | 96% | 82% | – | – |
| CCC(c1ccc(OC)cc1)C(CC)c1ccc(O)c(CN2CCN(C)CC2)c1 (stereo not drawn) | 57.8% | 88.9% | 76.1% | 51.8% | 61.9% | – | 57.6% | -83.5% (active) | – |
| IC(I)I | 102% | 100% | 102% | 109% | 119% | 102% | 101% | – | – |
| C[C@]12CC[C@@H]3c4ccc(O)cc4CC[C@H]3[C@@H]1CC[C@@H]2NS(=O)(=O)c1ccc(C(F)(F)F)cc1 | 56.4% | 51.6% | 63.8% | 3.9% (active) | – | 23.5% | 57.4% | 9.34% (active) | – |
| CC(C)(C)c1ccc(S(=O)(=O)N[C@H]2CC[C@H]3[C@@H]4CCc5cc(O)c([N+](=O)[O-])cc5[C@H]4CC[C@]23C)cc1 | 83.5% | 80% | 77.1% | 45.6% | 65.1% | 48.3% | 62.1% | – | – |
| NC(N)=N/N=C(\N=Nc1ccccc1)c1ccc(Cl)cc1 | 78.9% | 82.3% | 64.8% | 40% | 29.9% | 52.7% | 46.7% | 48.1% | – |

— PubChem BioAssay (NCI)
